# Bioassay records from PubChem BioAssay.
# The list is not random: actives were taken first. Their share in the collection is about 4.8%.
# hcDAF-12 act – H. contortus DAF-12 activation, primary screen. HEK293 hcDAF-12 lit1-tk-luc reporter, luminescence; 0% DMSO, 100% Δ7-dafachronic acid. activation, % at 6.8 µM. hit rate 1.4% among 370,000. AID 652067;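 active = activation above the mean of all tested compounds plus 3 SD, cut at about 5.5% in these data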;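 note: 100% = response to 3 µM Δ7-dafachronic acid high control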
# DAX1 inh-1 – NR0B1 (DAX1) inhibition; P51843; HEK293 Gal4-DAX1 luciferase reporter, luminescence; inhibition, % at 6.75 µM; hit rate 0.99% among 340,000;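 active = inhibition above the mean over all tested compounds plus 3 SD, cut at about 4.2% in these data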;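 note: 0% = DAX1-transfected cells with DMSO and 100% = empty-vector control cells with DMSO; inhibition shows as a rise in luminescence from relieved DAX1 repression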
# Target sequence (P51843 207-470 limits assumed): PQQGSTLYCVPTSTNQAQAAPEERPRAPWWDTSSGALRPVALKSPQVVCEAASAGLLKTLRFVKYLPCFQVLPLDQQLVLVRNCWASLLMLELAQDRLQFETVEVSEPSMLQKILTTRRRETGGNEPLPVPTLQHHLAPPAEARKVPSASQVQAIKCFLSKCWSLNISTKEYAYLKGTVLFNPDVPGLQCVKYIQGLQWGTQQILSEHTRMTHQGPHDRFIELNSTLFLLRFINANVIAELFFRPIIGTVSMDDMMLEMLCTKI
# hgDAF-12 ag – hgDAF-12 agonism, primary luciferase screen; HEK293 GAL4-hgDAF12 UAS-luciferase reporter, agonist luminescence; normalized to butyrate control; activation, % at 6.8 µM; hit rate 1.8% among 370,000; AID 687014;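 active = activation above a cutoff set at the mean of all screened compounds plus 3 SD, cut at about 10% in these data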;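 note: 0% = DMSO wells and 100% = sodium butyrate wells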
# SMARCA2 activ – SMARCA2 function activation, primary screen; AID 652017; MG213 cells, MMTV-luciferase reporter, dexamethasone, overnight; activation, % at 9.1 µM; hit rate 1% among 370,000; in the data active = activation above about 7.8%;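 note: 0% = vehicle wells and 100% = reference activator wells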
# ssDAF12 agonist – activates DAF-12 receptor from parasite S. stercoralis | hit rate 1% among 370,000 | HEK293 ssDAF-12/GRIP1 lit1-tk-luc reporter, luminescence; % of 3 µM dafachronic acid response | activation, % at 6.8 µM | AID 652126;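 active = activation above the mean over all tested compounds plus 3 SD, cut at about 0.9% in these data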;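 note: 0% = DMSO-only wells and 100% = 3 µM delta7-dafachronic acid wells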
# DAX1 inh-2 – blocks DAX1 repression of SF-1 activated StAR promoter | HEK293T StAR-luciferase reporter, SF-1/DAX-1 repression relief | inhibition, % at 6.8 µM | hit rate 1.1% among 370,000;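 active = inhibition above the mean over all tested compounds plus 3 SD, cut at about 3.6% in these data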;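 note: 0% = DAX-1 cells with DMSO and 100% = cells lacking DAX-1 with DMSO; higher inhibition means more luminescence from relief of DAX-1 repression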
# An asterisk follows results filed as active; x = no result given.
SMILES,hcDAF-12 act,DAX1 inh-1,hgDAF-12 ag,SMARCA2 activ,ssDAF12 agonist,DAX1 inh-2
Fc1cccc(Cc2c(-c3cccc(Br)c3)nc3ccc(Cl)cn23)c1,1,x,5,3,0,2
Cc1ccc(C)c(NC(=S)c2nc3ccccc3s2)c1,5.8*,-2,2,4,1.0*,0
COc1cc(NC(=O)c2nnn(Cc3ccc(SC)cc3)c2N)cc(OC)c1,0,4.2*,6,2,-2,0
O=C(NCC1CCCCC1)c1ccc([N+](=O)[O-])cc1,0,10*,3,1,-1,0
COc1cccc(N=Cc2nc(-c3ccccc3)oc2OC(C)=O)c1,2,4,0,-3,-1,0
CN(C)S(=O)(=O)c1ccc2c(c1)c(=O)c(C(=O)NCCCN1CCCCCC1)cn2C,1,5.2*,3,0,-2,1
CSCCNC(=O)C1(C)CCN1C(=O)C/C=C/c1ccccc1 (centres undefined),2,x,1,-2,1.2*,0
CCCS(=O)(=O)N1CCN(C2CCC(C)CC2)CC1 (centres undefined),-1,5.7*,-2,-1,-2,-1
Cc1ccc(Cl)cc1OCC(=O)NCCOC(=O)Nc1sc(=S)n(C)c1C,1,0,2,0,-1,-1
Nc1nc(SCC(=O)N2CCCC2)[nH]c(=O)c1NC(=O)c1ccco1,0,1,-1,-2,2.3*,0
O=C(Nc1ccc(F)cc1)c1ccc(C(=O)N2CCCC(O)C2)cc1 (centres undefined),-1,1,1,1,-1,0
Cc1ccsc1/C=N/n1cnnc1,3,1,0,1,0,0
O=C(O)C1(c2ccccc2)CCN(S(=O)(=O)c2ccccc2)CC1,0,0,0,-1,1.0*,0
CCCCCCCCCCCCCCCCCCNc1ccn(C2OC(COP(=O)(O)OCC3OC(n4cc(F)c(=O)[nH]c4=O)CC3O)C(O)C2O)c(=O)n1 (centres undefined),0,-3,-7,2,-1,-4
CC[C@]12c3[nH]c4cc(CCC(=O)N(C)C)ccc4c3CCN1C(=O)[C@@H](CC(=O)NCCCOC)C[C@@H]2C(=O)N1CCN(C(=O)c2ccco2)CC1,1,-1,2,-2,0,1
O=C(c1ccco1)N1CCN(C(=O)c2cc(Cl)nc3ccccc23)CC1,2,0,1,-4,1.2*,0
COc1ccc(-c2nc(CCl)cs2)cc1,4,-1,5,3,0,2
CC1(C(=O)NCc2ccc(C(F)(F)F)cc2)CCN1Cc1cc2ccccc2o1 (centres undefined),-2,x,-3,-9,-2,-1
CC1CC(NC(=O)c2c(O)nc3ccccn3c2=O)CC(C)(C)C1 (centres undefined),1,0,2,2,-1,-1
O=C(Nc1ccc(C2SCCS2)cc1)c1ccccc1,4,x,11*,8,1.6*,2
Cc1cccc(NC(=O)CSc2nnc(-c3n[nH]c4ccccc34)o2)c1,-1,-1,2,1,-1,0
COc1ccccc1C(=O)CSc1ccccn1,0,3,7,3,0,1
CN(CC(=O)NCc1ccccc1Cl)S(=O)(=O)c1ccc2c(c1)n(C)c(=O)c(=O)n2C,5.6*,0,1,1,-1,0
CCc1nnc(NC(=O)CSc2nnc3c(n2)[nH]c2ccccc23)s1,-1,0,1,-2,1.8*,0
CSC(=NC#N)N1CCN(C(=NC#N)SC)CC1,0,4.7*,1,-2,0,-1
SMILES,hcDAF-12 act,DAX1 inh-1,hgDAF-12 ag,SMARCA2 activ,ssDAF12 agonist,DAX1 inh-2
CCOc1ccc(Nc2nc(-c3cccnc3)cs2)cc1,4,6.2*,8,6,0,1
CCN(C(=O)Cc1c(C(=O)O)[nH]c2ccccc12)c1cc(OC)ccc1OC,3,4.8*,1,-4,-1,0
CC1CCC/C(=N/Nc2nc3ccccc3s2)C1 (centres undefined),6.4*,5.3*,0,-3,0,3
COc1cc(/C=N/NC(=O)c2ccc(F)cc2)ccc1OC(=O)c1ccco1,0,0,6,0,-1,1
O=C1/C(=C\c2ccccc2)CCc2c1[nH]c1ccccc21,6,-1,13*,2,0,-1
Cc1cc(C)n(CC(O)COCc2ccco2)n1 (centres undefined),0,0,-1,1,-1,0
COc1ccc(N(C)C(=O)Cc2c(C(=O)O)[nH]c3ccccc23)cc1,2,0,1,2,-1,0
